Screening data from PubChem.
Pf Dd2 growth = blocks in vitro growth of P. falciparum Dd2. Potency, µM (doses to about 28.9 µM), actives largely listed as inhibitors. P. falciparum Dd2 growth, SYBR Green, 72 h. AID 1347417. actives 4.3% (n = 120,000); active means well fitted inhibition curve with a large enough effect; further: nearly all actives have a fitted effect of over 65% in size
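Infected erythrocytes (Dd2, 0.3% parasitemia, 2.5% hematocrit final) are added to compound in RPMI-1640/Albumax II medium, grown 72 h at 37C in low oxygen, then lysed with saponin/Triton-X containing SYBR Green and read by fluorescence.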
Hits are given with their value; i = inactive; [ ] = another dose, or the depositor's remark. The full list was thinned out, with hits kept by preference.

SMILES	Pf Dd2 growth
CC1=C[C@@H](CNC(=O)c2cccnc2)[C@H](C(C)C)C[C@H]1CC(=O)NCc1ccccn1	i
Cc1nc2ncccn2c1C(=O)N[C@H]1[C@H]2CCO[C@H]2[C@@H]1N(C)C	i
COc1ccc(Nc2nc3ccc(Cl)cc3nc2-n2nc(C)cc2C)cc1	i
C=CCC1(C(=O)O)CCCN(Cc2cnc(NCc3ccccc3)nc2)C1 (configuration not stated)	i
CCc1sc(Nc2cccc(C)c2)nc1-c1cc2cccc(OC)c2oc1=O	i
C#CCOc1ccccc1-c1c(-c2ccccc2)ncn1CCCO	i
COc1ccc(C(=O)NC2CCN(C(=O)N3CC4CC(C3)[C@H]3CCCC(=O)N3C4)CC2)c(OC)n1 (some centres not stated)	5µM
CCOC(=O)c1c(NC(=O)CSc2cn(CCNC(=O)c3ccccc3OC)c3ccccc23)sc2c1CCC2	11µM
CCN(C(=O)CSc1nc2ccccc2nc1Cc1ccccc1OC)c1ccccc1	i
O=c1c2oc3ccccc3c2n(Cc2ccccc2)c(=O)n1Cc1ccc2c(c1)OCO2	i
O=C(c1cccnc1)N1CCC2(CC1)NCCc1c2[nH]c2ccccc12	i
O=C(Cn1cc(S(=O)(=O)Cc2ccccc2Cl)c2ccccc21)NCc1ccccc1Cl	i
Cc1cn2nc(C(=O)Nc3ccccc3F)cc2c(N(C)Cc2ccccc2)n1	7.9µM
Cc1cccc(NC(=O)N2CCCC(c3nnnn3C)C2)c1 (configuration not stated)	i
Cc1ccc(C2=NC3(CCN(C(=O)c4c[nH]c5ccccc45)CC3)ON2)cc1	i
Cn1cnnc1CC1CCN(C(=O)c2cn3ccsc3n2)CC1	i
O=C(C1CCN(C(=O)N2CC3CC(C2)[C@H]2CCCC(=O)N2C3)CC1)N1CCN(c2ncccn2)CC1 (some centres not stated)	i
O=C(O)C1=NOC2CN([S+](=O)([O-])C3CCCC3)CC12 (configuration not stated)	i
CC(C)NC(=O)CN1CN(c2ccccc2)C2(CCN(C(=O)NCc3ccccc3)CC2)C1=O	i
Cc1cc(C(=O)N2c3ccccc3CC2c2nc(C(C)C)no2)nn1C (configuration not stated)	i[5.79 µM]
O=C(c1cnccn1)N1C[C@@H]2OCC(=O)N(CC3CC3)[C@@H]2C1	i
COc1ccc(N2CCN(C(=O)CSc3nc(-c4ccccc4)no3)CC2)cc1	2.8µM
Cc1ncccc1C(=O)N1CCC(N2C(=O)CCC2C(=O)NCc2ccccc2)CC1 (configuration not stated)	i
CN(Cc1ccc(-c2ccccc2)cc1)Cc1cccc(C(F)(F)F)c1	i
CC(C)C[C@H](NC(=O)Cn1nc2c(cc1=O)CCCCC2)c1nnc2ccccn12	i
SMILES	Pf Dd2 growth
CCS(=O)(=O)N1CCCCCCN(C)C(=O)CC1	i
COc1ccc(Nc2cc(C)nc3c(C)c(C)ccc23)cc1	i
CC(=O)Nc1cccc(-c2cc3c(cn2)CN(Cc2ccccc2)CCN3)c1	i
OCC1CN(C2CCC2)CC12CCN(Cc1ccc[nH]1)CC2 (configuration not stated)	i
O=C1NC2(CCCN(Cc3ccc(F)cc3)C2)COc2ccccc21 (configuration not stated)	i
CNC(=O)CCNc1c(-c2cccc(F)c2)nc2cnccn12	i
COCCN1CCCN(C(=O)c2cccc(F)c2)c2ccccc21	i
CCc1ccc(NC(=O)CSc2nc(-c3ccccc3)no2)cc1	2.5µM
COC[C@@H]1CN(c2cnccn2)C[C@H]1C(=O)NCC1CC1	i
COc1ccc(C(=O)N2CCC3(CC2)CC(Cc2nc(-c4ccccc4)no2)CCO3)cc1 (configuration not stated)	i
O=C(NCc1ccc(F)cc1)c1cc(C2CC2)nc2onc(C3CCCNC3)c12 (configuration not stated)	8.91µM
Cc1ccc(CN2C[C@H]3CN(C(=O)c4cccnc4)CCN3C2=O)cc1	i
CCC(=O)N1CCC(Cc2ncc(C)n2C(C)C)C1 (configuration not stated)	i
O=c1[nH]c(N2CCOCC2)nc2c1CCN(Cc1ccc(Cl)cc1F)CC2	0.32µM
Cc1c(Cl)cccc1NC(=O)c1oc2ccc(S(=O)(=O)N3CCC4(CC3)OCCO4)cc2c1C	13µM
O=C(NCc1ccc2c(c1)CCN2C(=O)c1ccc(F)cc1)c1c(F)cccc1F	i
Cc1ccc(C(=O)N2CCc3sc(C(=O)NCc4ccc(N(C)C)cc4)cc3C2)cc1	i
CN(C(=O)Cn1cccc1-c1nc(-c2ccc(F)cc2)no1)c1ccccc1	i
Cc1ccc(C(=O)NCC(c2ccc3c(c2)OCO3)N2CCN(c3ccc(F)cc3)CC2)cc1 (configuration not stated)	13µM
COc1ccc(C(=O)N2CCC3(CC2)NC(=O)N(Cc2ccc(F)cc2)C3=O)c(C)c1	i
CCCNC(=O)CN1CN(c2ccccc2)C2(CCN(C(=O)Nc3ccc(CC)cc3)CC2)C1=O	i
Cc1c(CC(=O)NC(C)C2CC2)c2c(n1Cc1ccccc1F)CCCC2=O (configuration not stated)	10µM
CN(C)c1ccc(NC(=O)Cn2cc(S(=O)(=O)Cc3ccccc3Cl)c3ccccc32)cc1	7.9µM
CN(c1ccccc1)c1ccc2nnc(-c3cc(C(=O)NCc4ccncc4)ccn3)n2n1	i
CN1CCOc2c(C(=O)NCCc3cnc[nH]3)cc(-c3ccccc3F)cc21	i
SMILES	Pf Dd2 growth
OCCOCCn1cnc(-c2ccccc2)c1-c1ccc(-n2cccn2)cc1	i
COc1ccc(C2CC(=O)c3c([nH]c(C(=O)OC4CCC(C)CC4)c3C)C2)cc1OC (configuration not stated)	i
COc1ccc(-c2cc(CC3(NCC(C)(C)C)COC3)no2)cc1	i
CCOC(=O)c1nc(Nc2ccc(C(C)=O)cc2)c2ccccc2n1	i
Cc1cccc(Cn2nnc3c(=O)[nH]c(C4CCN(C(=O)c5ccccc5F)CC4)nc32)c1	i
Cc1cccc(Nc2nc(N)nc(N)c2S(=O)(=O)c2ccccc2)c1	i
COc1cc2c(cc1OCc1ccccc1)N(C(=O)c1ccccc1OC)CC21CCN(C)CC1	4µM
CC1=C[C@@H](CN(C)CCN(C)C)[C@H](C(C)C)C[C@H]1Cc1nnc(-c2ccccc2)o1	3.5µM
CC(=O)N1CCC(N[C@@H]2C[C@H](Cn3cc(C4CC4)nn3)[C@@H](O)[C@H]2O)CC1	i
CCN(CC)C(=O)[C@@H](C)C1CC[C@@]2(C)Cc3sc(Nc4c(Cl)cccc4Cl)nc3[C@@H](C)[C@@H]2[C@H]1O (some centres not stated)	13µM
CN(Cc1ccc(F)cc1)C(=O)Nc1ccc(Cl)cc1	i
CCCC(=O)NCC(c1ccc2c(c1)OCO2)N1CCN(c2ccccc2)CC1 (configuration not stated)	i
COc1ccc([S+](=O)([O-])N2CC3(CCN(CC(=O)O)CC3)c3cc(OC)c(OCC4CCCC4)cc32)cc1	i
O=c1[nH]c(N2CCOCC2)nc2c1CCN(Cc1ccccc1Br)CC2	1.3µM
C[C@@H]1CN(Cc2nnnn2CC(=O)NC2CCN(Cc3ccccc3)CC2)C[C@H](C)O1	i
CN1Cc2ncnc(NCc3cccnc3)c2CN(c2ccccc2)C1=O	i
CN1CCC(NC(=O)c2n[nH]c3c2CN(C(=O)c2cc(F)cc(F)c2)CC3)CC1	i
COc1ccc(CNC(=O)C[C@@H]2C[C@@H](C(C)C)[C@H](CNC(C)=O)C=C2C)cc1	i
Cc1cccc(CN2C(=O)CN=C(c3ccccc3)c3ccccc32)c1	i
O=C(c1cncnc1)N1C[C@@H](COCC2CC2)[C@H](c2ccncc2)C1	i
